According to PubChem BioAssay (EPA / NIEHS):
Activity calls are given as the source filed them. The calls were made as follows: active = hit-call score of the fitted dose curve at least 0.9, where 1 is the maximum; inactive = score below 0.9.

Columns and labels:
Conditions in all cases: mRNA level, 48 h; actives raise or lower the signal
[1] = read-out: Fatty Acid-Binding Protein 1 (FABP1), FABP1 (gene 2168); assay: LTEA_HepaRG_FABP1: Life Technologies and Expression Analysis (LTEA) Assay for Fatty Acid-Binding Protein 1 (FABP1) using HepaRG (AID 2283494)
Method in brief: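 Differentiated human HepaRG cells exposed 48 h in serum-free induction medium to eight half-log concentrations up to 100 uM (0.5% DMSO), duplicate. FABP1 mRNA by qRT-PCR, normalised to ACTB, GAPDH, POLR2A; bidirectional fitting against DMSO.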

[2] = read-out: Cytochrome P450 4A22 (Homo sapiens) (UniProt Q5TCH4); assay: LTEA_HepaRG_CYP4A22: Life Technologies and Expression Analysis (LTEA) Assay for Cytochrome P450 4A22 (CYP4A22) using HepaRG (AID 2283495)
Method in brief: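 Cryopreserved HepaRG cells, plated and cultured 48 h, then switched to serum-free induction medium and treated 48 h (duplicates, up to 100 uM, half-log steps, 0.5% DMSO). Expression change of CYP4A22 was fitted bidirectionally against vehicle.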

[3] = read-out: Cytochrome P450 7A1 (Homo sapiens) (UniProt P22680); assay: LTEA_HepaRG_CYP7A1: Life Technologies and Expression Analysis (LTEA) Assay for Cytochrome P450 7A1 (CYP7A1) using HepaRG (AID 2283496)
Method in brief: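 Gene expression endpoint in human HepaRG liver cells treated for 48 h with test chemicals (up to 100 uM, 0.5% DMSO). Values come from bidirectional concentration-response fitting versus DMSO.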

[4] = read-out: Glutathione S-Transferase (GSTA2), GSTA2 (gene 2939); assay: LTEA_HepaRG_GSTA2: Life Technologies and Expression Analysis (LTEA) Assay for Glutathione S-Transferase (GSTA2) using HepaRG (AID 2283497)
Method in brief: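 Differentiated human HepaRG cells were exposed in duplicate for 48 h in serum-free induction medium, 8 points from 100 uM top in half-log steps, 0.5% DMSO. GSTA2 mRNA was measured by TaqMan qRT-PCR, normalized to ACTB, GAPDH and POLR2A; bidirectional fit versus DMSO.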

[5] = read-out: Glutamate-cysteine ligase catalytic (GCLC), GCLC (gene 2729); assay: LTEA_HepaRG_GCLC: Life Technologies and Expression Analysis (LTEA) Assay for Glutamate-cysteine ligase catalytic (GCLC) using HepaRG (AID 2283498)
Method in brief: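 Differentiated HepaRG cells exposed 48 h in serum-free induction medium, eight-point half-log series topping at 100 uM in 0.5% DMSO, duplicates. GCLC mRNA by qRT-PCR normalized to ACTB, GAPDH and POLR2A, fitted bidirectionally versus DMSO.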

[6] = read-out: growth arrest and DNA damage 45 (GADD45G), GADD45G (gene 10912); assay: LTEA_HepaRG_GADD45G: Life Technologies and Expression Analysis (LTEA) Assay for growth arrest and DNA damage 45 (GADD45G) using HepaRG (AID 2283499)
Method in brief: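 Human hepatic HepaRG line treated 48 h with chemicals (eight concentrations, half-log steps from 100 uM); transcript induction or repression of GADD45G scored by qRT-PCR versus DMSO vehicle.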

[7] = read-out: Glutamate-cysteine ligase regulatory (GCLM), GCLM (gene 2730); assay: LTEA_HepaRG_GCLM: Life Technologies and Expression Analysis (LTEA) Assay for Glutamate-cysteine ligase regulatory (GCLM) using HepaRG (AID 2283500)
Method in brief: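 Human liver HepaRG cultures receive test chemicals for 48 hours at up to 100 uM in 0.5% DMSO. GCLM expression is measured by qRT-PCR and analysed for increases or decreases against vehicle.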

[8] = read-out: Glutathione S-transferase M3 (GSTM3), GSTM3 (gene 2947); assay: LTEA_HepaRG_GSTM3: Life Technologies and Expression Analysis (LTEA) Assay for Glutathione S-transferase M3 (GSTM3) using HepaRG (AID 2283501)
Method in brief: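 Changes in GSTM3 expression, an oxidative-stress marker, were scored by bidirectional curve fitting against 0.5% DMSO vehicle. Human HepaRG cultures received chemicals for 48 h in duplicate, highest concentration 100 uM with half-log dilutions.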

[9] = read-out: Heat shock 70 kDa protein 1 (HSPA1A), gene 3303; assay: LTEA_HepaRG_HSPA1A: Life Technologies and Expression Analysis (LTEA) Assay for Heat shock 70 kDa protein 1 (HSPA1A) using HepaRG (AID 2283502)
Method in brief: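 HSPA1A induction in human HepaRG liver cells is measured after 48 h of chemical treatment (100 uM maximum, 0.5% DMSO vehicle). Expression comes from qRT-PCR normalized to endogenous controls.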

[10] = read-out: Hypoxia-inducible factor 1-alpha (Homo sapiens) (UniProt Q16665); assay: LTEA_HepaRG_HIF1A: Life Technologies and Expression Analysis (LTEA) Assay for Hypoxia-inducible factor 1 (HIF1A) Trancription factor using HepaRG (AID 2283503);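 also: HIF1A transcript by TaqMan qRT-PCR normalized to ACTB GAPDH and POLR2A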
Method in brief: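 HepaRG, 48 h exposure, 8-pt half-log series from 100 uM, 0.5% DMSO vehicle, duplicates. Readout: HIF1A transcript by qRT-PCR (Fluidigm array), housekeeping-normalised. Bidirectional curve fit vs DMSO baseline.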

[11] = read-out: 3-Hydroxy-3-Methylglutaryl-CoA Synthase 2 (HMGCS2), HMGCS2 (gene 3158); assay: LTEA_HepaRG_HMGCS2: Life Technologies and Expression Analysis (LTEA) Assay for 3-Hydroxy-3-Methylglutaryl-CoA Synthase 2 (HMGCS2) using HepaRG (AID 2283504)
Method in brief: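 Expression of HMGCS2 in human HepaRG liver cells is measured by qRT-PCR 48 h after dosing (highest 100 uM, half-log series, 0.5% DMSO). Values come from bidirectional concentration-response fitting with DMSO as baseline.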

HGF (gene 3082) = assay: LTEA_HepaRG_HGF: Life Technologies and Expression Analysis (LTEA) Assay for Hepatocyte Growth Facto (HGF) using HepaRG (AID 2283505)
Method in brief: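 Gain or loss of HGF mRNA in human HepaRG liver cells after 48 h chemical exposure; eight concentrations up to 100 uM with 0.5% DMSO vehicle, quantified by TaqMan qRT-PCR.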

[12] = read-out: Intercellular Adhesion Molecule 1 (ICAM1), ICAM1 (gene 3383); assay: LTEA_HepaRG_ICAM1: Life Technologies and Expression Analysis (LTEA) Assay for Intercellular Adhesion Molecule 1 (ICAM1) using HepaRG (AID 2283507)
Method in brief: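 Gain or loss of transcript in HepaRG hepatic cells is quantified by qRT-PCR after 48 h chemical exposure (up to 100 uM, half-log steps), with DMSO as baseline.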

[13] = read-out: Insulin-like growth factor-binding protein 1 (IGFBP1), IGFBP1 (gene 3484); assay: LTEA_HepaRG_IGFBP1: Life Technologies and Expression Analysis (LTEA) Assay for Insulin-like growth factor-binding protein 1 (IGFBP1) using HepaRG (AID 2283508)
Method in brief: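 mRNA induction or loss was quantified by qRT-PCR after 48 h chemical exposure of human HepaRG cells, with 0.5% DMSO as vehicle and baseline. Concentration-response over eight points up to 100 uM.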

[14] = read-out: Interleukin 6 (IL6), IL6 (gene 3569); assay: LTEA_HepaRG_IL6: Life Technologies and Expression Analysis (LTEA) Assay for Interleukin 6 (IL6) using HepaRG (AID 2283509)
Method in brief: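 HepaRG cells exposed in duplicate for 48 h to eight half-log concentrations, top 100 uM, in 0.5% DMSO serum-free induction medium. mRNA measured by qRT-PCR, normalized to ACTB, GAPDH and POLR2A. Bidirectional fit versus DMSO.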

[15] = read-out: Interleukin 6 Receptor (IL6R), IL6R (gene 3570); assay: LTEA_HepaRG_IL6R: Life Technologies and Expression Analysis (LTEA) Assay for Interleukin 6 Receptor (IL6R) using HepaRG (AID 2283510);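 as to AC50: TaqMan qRT-PCR signal normalized to ACTB GAPDH and POLR2A housekeeping genes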
Method in brief: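 Concentration-response in human liver HepaRG cells: eight concentrations from 100 uM downward by half-logs, 48 h exposure, 0.5% DMSO vehicle. IL6R mRNA change measured by qRT-PCR and fitted in both directions relative to vehicle.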

[16] = read-out: Potassium channel subfamily K member 1 (KCNK1), KCNK1 (gene 3775); assay: LTEA_HepaRG_KCNK1: Life Technologies and Expression Analysis (LTEA) Assay for Potassium channel subfamily K member 1 (KCNK1) using HepaRG (AID 2283511)
Method in brief: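 Differentiated HepaRG cells, 48 h exposure in serum-free induction medium with 0.5% DMSO; 8 concentrations, half-log from 100 uM, duplicate. KCNK1 mRNA by qRT-PCR, normalized to ACTB, GAPDH, POLR2A; bidirectional fit vs DMSO.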

[17] = read-out: Keratin 19 (KRT19), KRT19 (gene 3880); assay: LTEA_HepaRG_KRT19: Life Technologies and Expression Analysis (LTEA) Assay for Keratin 19 (KRT19) using HepaRG (AID 2283512)
Method in brief: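 Gene-expression endpoint in the human liver line HepaRG after 48 h exposure to up to 100 uM test chemical with 0.5% DMSO vehicle; KRT19 mRNA by qRT-PCR, analyzed bidirectionally versus DMSO.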

[18] = read-out: Insulin Like Growth Factor 1 (IGF1), IGF1 (gene 3479); assay: LTEA_HepaRG_IGF1: Life Technologies and Expression Analysis (LTEA) Assay for Insulin Like Growth Factor 1 (IGF1) using HepaRG (AID 2283506)
Method in brief: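 Using human HepaRG liver cells, IGF1 transcript induction or suppression is measured 48 h after dosing across eight concentrations capped at 100 uM. Values derive from bidirectional concentration-response fitting with DMSO as baseline.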

Measured: AC50

Hypoxia-inducible factor 1-alpha (Homo sapiens), sequence (Q16665 whole entry, looked up): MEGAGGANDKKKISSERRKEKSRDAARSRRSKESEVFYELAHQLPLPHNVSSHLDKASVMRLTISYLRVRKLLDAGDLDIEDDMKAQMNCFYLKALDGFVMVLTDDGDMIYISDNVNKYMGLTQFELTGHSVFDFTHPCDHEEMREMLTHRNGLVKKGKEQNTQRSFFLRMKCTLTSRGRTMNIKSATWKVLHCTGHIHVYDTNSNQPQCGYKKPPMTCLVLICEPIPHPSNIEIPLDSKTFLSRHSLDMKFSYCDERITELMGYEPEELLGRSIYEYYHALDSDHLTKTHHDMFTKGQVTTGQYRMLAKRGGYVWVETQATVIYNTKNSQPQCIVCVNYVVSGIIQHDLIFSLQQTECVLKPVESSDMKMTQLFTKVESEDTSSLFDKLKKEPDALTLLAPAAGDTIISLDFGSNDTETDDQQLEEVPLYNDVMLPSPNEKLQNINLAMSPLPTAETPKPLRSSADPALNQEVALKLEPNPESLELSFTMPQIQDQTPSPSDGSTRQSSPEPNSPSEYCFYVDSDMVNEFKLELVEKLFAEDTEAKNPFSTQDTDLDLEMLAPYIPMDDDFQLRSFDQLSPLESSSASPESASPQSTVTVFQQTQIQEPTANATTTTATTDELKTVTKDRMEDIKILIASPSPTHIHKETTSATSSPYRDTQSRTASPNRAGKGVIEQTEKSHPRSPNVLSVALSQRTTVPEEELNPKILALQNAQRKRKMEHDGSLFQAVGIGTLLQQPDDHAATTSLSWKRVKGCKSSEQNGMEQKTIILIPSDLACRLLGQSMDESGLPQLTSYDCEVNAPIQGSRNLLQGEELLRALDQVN

NC(=O)N1c2ccccc2C=Cc2ccccc21
not listed: [18]
inactive: all other assays above

CCCCCCCCCCCCCCO
not listed: [8] | [18]
inactive: all other assays above

COc1cc(C(C)C)c2c(c1)S(=O)(=O)N(COc1cc(=O)n3cccc(OCCN4CCCCC4)c3n1)C2=O
inactive: [7] | [10] | [12] | [13] | [16]
active: [1] 21.7 µM | [2] 20.9 µM | [3] 19.6 µM | [4] 20.5 µM | [5] 12.5 µM | [6] 19.1 µM | [9] 19.7 µM | [11] 20 µM | HGF (gene 3082) 12.5 µM | [14] 12.5 µM | [15] 12.5 µM | [17] 12.5 µM

C[C@@H](Oc1ccc(CNC(=O)c2cccnc2Oc2ccc3c(c2)OCO3)c(F)c1)C(=O)O
active: [1] 50 µM | [2] 28.6 µM | [11] 25.8 µM
not listed: [6]
inactive: all other assays above

CC(=O)c1ccccc1
not listed: [8]
inactive: all other assays above

CCCCCOC(C)=O
not listed: [8] | [18]
inactive: all other assays above

CCCCC(CC)C(=O)OCCOCCOCCOC(=O)C(CC)CCCC (stereo not drawn)
not listed: [8] | [18]
inactive: all other assays above

O=C(NO)C1(NS(=O)(=O)c2ccc(Oc3ccc(F)cc3)cc2)CCOCC1
active: [1] 50 µM | [2] 68.9 µM | [4] 83.5 µM | [6] 72.6 µM | [11] 83.3 µM | [17] 71.4 µM
not listed: [18]
inactive: all other assays above

Cc1nc(-c2ccccn2)ncc1C(=O)Nn1cc(C)c2cc(F)ccc21
active: [1] 6.97 µM | [2] 51.4 µM | [4] 65.5 µM | [10] 81 µM | [11] 66.8 µM | HGF (gene 3082) 65.1 µM
not listed: [8]
inactive: all other assays above

CCCc1ccccc1
not listed: [18]
inactive: all other assays above

CC1(C)C(=O)N(Cl)C(=O)N1Cl
not listed: [8]
inactive: all other assays above

O=C(O)c1cccc(C[C@@H]2COc3ccc(OCc4nc5cc(F)ccc5s4)cc3[C@@H]2O)c1
active: [1] 79.3 µM | [2] 90.8 µM | [3] 77.6 µM | [6] 79.5 µM | [9] 89.2 µM | [10] 81.3 µM | [11] 66.8 µM | HGF (gene 3082) 50 µM | [15] 50 µM
not listed: [8]
inactive: all other assays above

O=S(=O)(O)c1ccc(N=Nc2c(O)ccc3cc(S(=O)(=O)O)ccc23)cc1
not listed: [8] | [18]
inactive: all other assays above

Cn1c(=O)c2[nH]cnc2n(C)c1=O
not listed: [1] | [8] | [10] | [12] | [13] | [18]
inactive: all other assays above

C=CCc1cc(S(=O)(=O)c2ccc(O)c(CC=C)c2)ccc1O
inactive: [6] | [7] | [12] | [16]
active: [1] 86.8 µM | [2] 82.6 µM | [3] 83.1 µM | [4] 93.1 µM | [5] 50 µM | [9] 79 µM | [10] 91.4 µM | [11] 86.3 µM | HGF (gene 3082) 79.5 µM | [13] 79.6 µM | [14] 93.2 µM | [15] 75.9 µM | [17] 50 µM

O=C(O)[C@H](O)[C@@H](O)C(=O)O
not listed: [2] | [3] | [10]
inactive: all other assays above

OC[C@H]1O[C@@](CO)(O[C@H]2O[C@H](CO)[C@@H](O)[C@H](O)[C@H]2O)[C@@H](O)[C@@H]1O
not listed: [18]
inactive: all other assays above
